In all, about 150,000 compounds went through this assay and about 6,500 (4.3%) were called active. Another 12% or so got no clear call; they are omitted. What follows is part of a selection rich in actives, with near analogues and random picks from the rest. Unmarked numbers belong to inactive results. Calls follow the shape of the dose curve; as a rule, active = well fitted inhibition curve with a large enough effect (not every such curve was filed as active); inconclusive = small, poorly fitted or top-dose-only effect, or another doubt; inactive = no such curve, though single readings can be large or run the other way.
% is scaled to controls: 0 for no effect and ±100 for the full control effect; potency is read from the fitted curve at half-maximal effect.

This experiment deals with 15-hydroxyprostaglandin dehydrogenase [NAD(+)] (Homo sapiens) (UniProt P15428). The experiment is described as follows: qHTS Assay for Inhibitors of HPGD (15-Hydroxyprostaglandin Dehydrogenase). The note with it: purified HPGD, NADH fluorescence kinetic, PGE2 substrate; activity change, negative = inhibition: hits give low values. The gist of the method: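 NADH formation kinetics: reaction with 30 uM PGE2 and 1 mM NAD+ (final), 20 nM enzyme, Tris-HCl pH 8 with Tween 20, after 15 min compound preincubation at room temperature. Fluorescence change, last versus first of five reads.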
15-hydroxyprostaglandin dehydrogenase [NAD(+)] (Homo sapiens), sequence (P15428 whole entry, looked up): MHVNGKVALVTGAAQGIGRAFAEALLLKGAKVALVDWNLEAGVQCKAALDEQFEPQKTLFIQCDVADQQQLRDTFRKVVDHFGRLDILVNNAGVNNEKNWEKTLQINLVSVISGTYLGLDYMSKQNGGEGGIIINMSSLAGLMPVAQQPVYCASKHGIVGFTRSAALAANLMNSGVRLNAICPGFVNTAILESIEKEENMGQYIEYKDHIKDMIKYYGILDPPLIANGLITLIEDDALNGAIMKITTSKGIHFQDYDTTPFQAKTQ
On the technique in general: Quantitative high-throughput screening tests each substance at several concentrations.
Turning to `COC(=O)C1=C(C(=O)OC)[C@@H]2N(Cc3ccccc3)c3ccccc3[C@@]23C[C@@H](C(=O)OC)N(S(=O)(=O)c2ccc(C(F)(F)F)cc2)C3=N1`, the activity change, negative = inhibition is -11.4%.

Take `CC(NC(=O)COC(=O)C1CCN(S(=O)(=O)c2ccccc2C(F)(F)F)CC1)c1ccccc1` (configuration not stated): the activity change, negative = inhibition was -6.33%.

As for `Cc1c(Cl)c([N+](=O)[O-])nn1CCCC(=O)NC(C)c1ccccc1` (configuration not stated), the activity change, negative = inhibition was -2.71%.

`CSCc1ccc(C(=O)Nc2cc(C)cc(C)c2)cc1`: the activity change, negative = inhibition was -12.7%.

`C=CCn1c(SCc2ccc(Cl)c(Cl)c2)nnc1C(CO)NC(=O)c1ccc(OC)cc1` (configuration not stated): the activity change, negative = inhibition is -18.7%.

Consider `c1ccc2sc(SCCSc3nc4ccccc4s3)nc2c1`, for which the activity change, negative = inhibition was 0.386%.

In the case of `CC(=O)Nc1ccc(S(=O)(=O)NC2(C(F)(F)F)C(=O)Nc3c2c(=O)[nH]c(=O)n3Cc2ccccc2)cc1` (configuration not stated), the Potency was 17.8 µM (active).

In the case of `CC(C)NS(=O)(=O)c1ccc(OCC(=O)Nc2ccc3c(c2)OCCO3)cc1`, the activity change, negative = inhibition is 0.139%.

For `CCOC(=O)c1sc(NC(=O)CSc2nc(C)cc(C(F)(F)F)n2)c(C#N)c1C`, the Potency is 3.55 µM (active).

For `CCC(=O)/C=C1\Sc2ccccc2N1CC`, the activity change, negative = inhibition was -16.1%.

On to `N#Cc1ccccc1Sc1ccccc1C(=O)OCC(=O)NC1CCCCC1`, for which the activity change, negative = inhibition is -19.1%.

Regarding `S=C(Nc1cccc(Cl)c1)Nc1ccc2cn[nH]c2c1`, the activity change, negative = inhibition is -14.3%.

For the molecule `O=C(CSc1nc2ccc([N+](=O)[O-])cc2[nH]1)c1ccc(Cl)cc1`, the activity change, negative = inhibition was -4.65%.

As to `COc1cc(SC)ccc1C(=O)NCCOc1ccccc1Cl`, the activity change, negative = inhibition is -18.8%.

Regarding `Cc1nn(Cc2ccc(F)cc2)c(C)c1NC(=O)c1cccnc1Cl`, the activity change, negative = inhibition was -10.3%.

`CCc1c(C)[nH]c(=S)c(C#N)c1C`: the Potency was 35.5 µM (active).

Take `Cc1ccc(C(=O)NC2CCN(C(=O)N3CCOCC3)CC2)cc1`: the activity change, negative = inhibition was -4.3%.

Consider `O=C(CS(=O)(=O)Cc1ccccc1)NCC1CCCO1` (configuration not stated), for which the activity change, negative = inhibition is -19.1%.

As for `CCS(=O)(=O)Nc1ccc(C2=NN(S(=O)(=O)c3ccc(F)cc3)C(c3ccco3)C2)cc1` (configuration not stated), the Potency was 12.6 µM (active).

In the case of `Cc1cc(NC(=O)Nc2ccccc2)n(-c2ccccc2)n1`, the activity change, negative = inhibition is -0.703%.

Turning to `Cc1ccccc1-n1nc(C)c2cc(C(=O)NC3CC3)sc21`, the Potency was 22.4 µM (active).

On to `CC1CCN(C(=O)c2cc3nc(C4CC4)cc(C(F)(F)F)n3n2)CC1`, for which the Potency was 1.26 µM (active).

As to `CC(C)OC(=O)c1sc2nc3c(cc2c1N)C(=O)CCC3`, the Potency is 28.2 µM (active).

For `CC(CNC(=O)c1ccc(Br)o1)NC(=O)c1ccc(Br)o1` (configuration not stated), the activity change, negative = inhibition was -8.51%.

Take `CCOC(=O)c1nc(-c2ccc3c(c2)OCO3)[nH]c1C`: the activity change, negative = inhibition was -11.1%.

For `CC(C)(C)c1ccc(C(=O)CSc2ncn[nH]2)cc1`, the Potency is 25.1 µM (active).

Consider `O=C(COC(=O)/C=C/c1cccc(Cl)c1)NCCc1ccccc1`, for which the activity change, negative = inhibition was -5.17%.

As to `COc1ccc(/C=C(\C#N)C(=O)NCCCn2ccnc2)cc1`, the activity change, negative = inhibition was -18.4%.

Turning to `O=C(Nc1nnc(SCc2ccccc2)s1)c1ccco1`, the activity change, negative = inhibition was -28%.

As for `CCOc1ccc2nc(NC(=O)c3cc([N+](=O)[O-])ccc3N3CCOCC3)sc2c1`, the activity change, negative = inhibition was -5.12%.

Turning to `COc1ccc(C(=O)Nc2ccc3nc(N4CCCCC4)cc(C)c3c2)cc1OC`, the activity change, negative = inhibition was -27.2%.

Take `COc1ccc2c(CC(=O)OCC(=O)Nc3ccccc3[N+](=O)[O-])coc2c1`: the activity change, negative = inhibition is -21.4%.

As to `COC(=O)c1ccc(CSc2nc3cc(Cl)ccc3o2)cc1`, the activity change, negative = inhibition is -20.6%.

Take `N=c1n(CCc2ccccc2)c2ccccc2n1Cc1ccccc1F`: the activity change, negative = inhibition was -8.4%.

Turning to `Cc1ccc(S(=O)(=O)N2CCCC2C(=O)OCc2nc3sc(C)c(C)c3c(=O)[nH]2)cc1` (configuration not stated), the activity change, negative = inhibition was -20.7%.

For the molecule `CCc1c(C)sc(NC(=O)c2cccs2)c1C(N)=O`, the Potency was 8.91 µM (active).

With `C/C(=N\NC(=O)Cc1ccc(F)cc1)c1ccc(F)cc1`, the activity change, negative = inhibition is -3.27%.

On to `CCOC(=O)Cc1csc(SCC(=O)NC(C)C23CC4CC(CC(C4)C2)C3)n1` (configuration not stated), for which the activity change, negative = inhibition was -15.9%.

`Cc1nn(C)cc1/C=C1\CCC/C(=C\c2cn(C)nc2C)C1=O`: the activity change, negative = inhibition was -27.5%.

As for `N#CC1=C(N)N(c2ccccc2)C2=C(C(=O)CCC2)C1c1ccccc1` (configuration not stated), the activity change, negative = inhibition was -8.89%.

Regarding `CCOC(=O)C1CCCN(C(=O)C2CCN(c3nnc(-n4cccc4)s3)CC2)C1` (configuration not stated), the activity change, negative = inhibition is -22.6%.

As to `O=C(Nc1ccccc1)c1cccnc1Nc1ccccc1`, the activity change, negative = inhibition was -10.1%.

Consider `NC(=O)C1CCN(C(=O)c2ccc(-c3ccccc3)cc2)CC1`, for which the activity change, negative = inhibition was -4.39%.

As for `C[C@@]12CCC(=O)C=C1CC[C@H]1C2[C@@H](O)C[C@]2(C)[C@@H]1CC[C@@]2(O)C(=O)COC(=O)C1CCCC1` (some centres not stated), the activity change, negative = inhibition was 2.72%.

Turning to `Cc1ccc(C)c(NC(CC(=O)c2ccccc2)C(=O)OCC(=O)c2cccs2)c1` (configuration not stated), the activity change, negative = inhibition is -4.17%.

Turning to `COc1ccc(Br)cc1C(=O)Nc1cccc(C)c1C`, the activity change, negative = inhibition is -28.1%.

With `COc1ccc(C2C(C#N)=C(/N=C/N3CCOCC3)OC3=C2C(=O)CC(C)(C)C3)cc1OC` (configuration not stated), the activity change, negative = inhibition is -16.4%.

For the molecule `O=C(Cn1nnc(-c2ccccc2)n1)NCc1ccc2c(c1)OCO2`, the activity change, negative = inhibition is -12.6%.

`CCOc1ccc(N2C(=O)CC(N(O)c3ccccc3)C2=O)cc1` (configuration not stated): the activity change, negative = inhibition is -7.04%.

As for `O=C(CSCc1ccc(Cl)cc1)N1CCN(Cc2ccc3c(c2)OCO3)CC1`, the activity change, negative = inhibition was -13.7%.

`COc1ccc(CNC(=O)CCn2cccc2)cc1`: the activity change, negative = inhibition was -21.6%.

With `CCOc1cc(CNCc2ccccn2)ccc1OCC(=O)NC(C)(C)C`, the activity change, negative = inhibition was -9.37%.

As for `O=C(NC(Nc1nc2ccc([N+](=O)[O-])cc2s1)(C(F)(F)F)C(F)(F)F)c1ccccc1`, the activity change, negative = inhibition was -5.24%.

As for `N#Cc1ccccc1NC(=O)COc1c(Br)cc(Br)c2cccnc12`, the activity change, negative = inhibition is -10%.

As to `CCC1=C/C(=C\c2ccc3c(c2)OCO3)C(=O)S1`, the Potency is 28.2 µM (active).

Take `CCOc1ccccc1C(=O)NCc1ccco1`: the Potency is 22.4 µM (active).

As to `C(=N/Nc1cc(N2CCOCC2)nc(N2CCOCC2)n1)/c1ccccc1`, the activity change, negative = inhibition is -6.61%.

Take `Cc1ccc(C(=O)N/C(=C/c2cccnc2)C(=O)O)cc1`: the activity change, negative = inhibition was -13.7%.

On to `CC(=O)NC1=NN(C(C)=O)C(C)(c2ccc(C)cc2)S1` (configuration not stated), for which the activity change, negative = inhibition is -5.01%.

For `C/C=C(\C)C(=O)O[C@H]1CC(C)=C2C(=O)C=C(C)C2[C@@H]2OC(=O)[C@@](C)(OC(=O)C=C(C)C)C21` (some centres not stated), the activity change, negative = inhibition is -7.62%.

Take `CC1(C)CCc2nc(SCc3ccccc3)c(C#N)cc2C1`: the activity change, negative = inhibition is -11%.

In the case of `CCOC(=O)CC(NC(=O)C1c2ccccc2Oc2ccccc21)c1ccc(C)cc1` (configuration not stated), the activity change, negative = inhibition was 6.16%.

Take `Brc1ccc(/C=N/N2CCN(C3c4ccccc4-c4ccccc43)CC2)s1`: the activity change, negative = inhibition is -4.34%.

For `CC(C)c1ccc(Nc2nnc(SCC(=O)c3nnc(-c4ccccc4)o3)s2)cc1`, the Potency is 31.6 µM (active).

Consider `COc1cc(C(=O)NC(=S)NCc2ccco2)cc(OC)c1OC`, for which the activity change, negative = inhibition is -21.9%.

Turning to `O=C(NN1C(=O)C2C3C=CC(O3)C2C1=O)c1ccncc1` (configuration not stated), the activity change, negative = inhibition is 2.88%.

Turning to `CCS(=O)(=O)n1nc(-c2ccc(OC)cc2)nc1SC`, the activity change, negative = inhibition was -4.54%.

As to `COC(=O)Cc1ccc(NC(=S)NCc2ccccc2)cc1`, the Potency was 20 µM (active).

Regarding `COC(=O)c1ccccc1NS(=O)(=O)c1ccc2[nH]c(=O)[nH]c2c1`, the activity change, negative = inhibition was -11.9%.

Turning to `Cc1ccc(-c2cn3cc([N+](=O)[O-])ccc3n2)cc1`, the activity change, negative = inhibition was -11.8%.

On to `Cc1c(NC(=S)Nc2ccccc2)c(=O)n(-c2ccccc2)n1C`, for which the activity change, negative = inhibition was -3.36%.

Regarding `COc1cc(NC(=O)Nc2ccc(C)cc2)cc([N+](=O)[O-])c1`, the activity change, negative = inhibition is -10.2%.

On to `O=C(COc1nc2ccccc2nc1N1CCOCC1)NCC(F)(F)F`, for which the activity change, negative = inhibition was -9.54%.

On to `CC(=O)c1c(N2CCN(c3ccc(F)cc3)CC2)nc(=S)n(-c2ccccc2)c1C`, for which the activity change, negative = inhibition was -7.92%.

On to `CCN(CC)S(=O)(=O)c1cc([N+](=O)[O-])ccc1N=Nc1c(O)n(C)c2ccccc12`, for which the activity change, negative = inhibition is -5.63%.

With `COC(=O)Cc1ccc(OCC(=O)Nc2ccc(OC(F)(F)F)cc2)cc1`, the activity change, negative = inhibition is -9.9%.

`COc1ccc(CNC(=O)CN(Cc2ccc(Cl)cc2)S(C)(=O)=O)cc1`: the activity change, negative = inhibition was -5.79%.

For the molecule `COCCNc1nc(N)c([N+](=O)[O-])c(NCCO)n1`, the activity change, negative = inhibition was -10.5%.

On to `Cc1cccc(C)c1NC(=O)CSc1ccc([N+](=O)[O-])cn1`, for which the activity change, negative = inhibition is -5.79%.

On to `COc1ccc2c(c1)O[C@@H](c1ccc3c(c1)OCO3)[C@H](OC(=O)NCc1ccco1)C2=O`, for which the activity change, negative = inhibition was -11.6%.

For the molecule `CC(C)CNC(=O)c1cc(-c2ccc(Br)cc2)on1`, the activity change, negative = inhibition was -23.1%.

In the case of `O=C(/C=C/c1cccc([N+](=O)[O-])c1)NCCSCc1ccco1`, the Potency was 25.1 µM (active).

As for `CC1CCCCC1NC(=O)CSc1nnc(N)s1` (configuration not stated), the Potency is 17.8 µM (active).

`Cc1nn(Cc2ccccc2)c(C)c1C(=O)NCCN1C(=O)S/C(=C\c2ccc(F)cc2)C1=O`: the activity change, negative = inhibition is -19.6%.

On to `CCc1c(C)n([O-])c2c([n+]1=O)CCCCC2`, for which the activity change, negative = inhibition is -4.11%.

Consider `COc1cc(OC)cc(C(=O)Nc2ccc(S(=O)(=O)Nc3cc(C)on3)cc2)c1`, for which the activity change, negative = inhibition is -20.6%.

`COc1ccc(N2C(=O)C(CC(=O)Nc3ccc(F)cc3)N(CCc3cccs3)C2=O)cc1` (configuration not stated): the activity change, negative = inhibition is -5.46%.

With `N#CC1=C(SCc2ccccc2)NC(=O)C(C#N)C12CCCC2` (configuration not stated), the Potency is 17.8 µM (active).

With `O=C(O)c1cccc(N=NN2CCCCCC2)c1`, the activity change, negative = inhibition is -9.76%.

Take `CCCC(C)C(=O)OCC(=O)Nc1c(Br)cc(C)cc1Br` (configuration not stated): the activity change, negative = inhibition is -2.73%.

In the case of `O=C(NC1CCCC1)C(NS(=O)(=O)c1ccc(Br)s1)c1ccccc1` (configuration not stated), the activity change, negative = inhibition was -1.61%.

In the case of `CCOC(=O)c1cnc(SCC(=O)Nc2cccc(OC)c2)nc1N`, the activity change, negative = inhibition was -14.8%.

As for `CC(OC(=O)c1ccccc1N1C(=O)C2C3CCC(C3)C2C1=O)C(=O)c1ccccc1` (configuration not stated), the activity change, negative = inhibition was -11.4%.

`O=[N+]([O-])c1c(NCCO)cc(Sc2nc3ccccc3s2)c2nonc12`: the Potency is 11.2 µM (active).

With `COc1ccc(-c2nc3c(c4c2C[C@H](c2ccccc2)OC4)CN(C(=O)c2ccco2)CC3)c(C)c1`, the activity change, negative = inhibition was -11.6%.

On to `CC1=C2[C@@H](O)[C@H]([C@@H](C)C(=O)NCCC(C)C)CC[C@@]2(C)C=CC1=O`, for which the activity change, negative = inhibition is -7.81%.

`O=C(OCC#CCSc1nnc(-c2ccncc2)o1)c1sc2ccccc2c1Cl`: the Potency was 20 µM (active).

The values are drawn from PubChem BioAssay AID894 (National Center for Advancing Translational Sciences (NCATS), 2007).
